From PubChem BioAssay
Compounds with a hit are over-represented: about 5.7% of the library has one in this group of screens.
Gal4-VP16 FLuc = counter-screen for ROR gamma inhibitors: Gal4-VP16 reporter; Drosophila S2 Gal4-VP16 UAS-luciferase, luminescence, 20 h; Potency, µM (doses to about 53.6 µM), without a hit: at the top dose activity, negative = inhibition, usual class: inhibitors; actives 3.5% (n = 310,000);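 also: Gal4-VP16 expression switched on by copper sulfate through the metallothionein promoter; nearly all actives have a fitted effect of over 50% in size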
NPSR antagonist = blocks cAMP signaling of the human neuropeptide S receptor; Q6W5P4; CHO-NPSR cells, cAMP TR-FRET, antagonist mode; Potency, µM (series often up to 38.3 µM), for the others: top-dose activity change, negative = inhibition, usual class: inhibitors; actives 1% (n = 220,000); AID 1461; also: nearly all actives have a fitted effect of over 50% in size
Target sequence (Q6W5P4 whole entry, looked up): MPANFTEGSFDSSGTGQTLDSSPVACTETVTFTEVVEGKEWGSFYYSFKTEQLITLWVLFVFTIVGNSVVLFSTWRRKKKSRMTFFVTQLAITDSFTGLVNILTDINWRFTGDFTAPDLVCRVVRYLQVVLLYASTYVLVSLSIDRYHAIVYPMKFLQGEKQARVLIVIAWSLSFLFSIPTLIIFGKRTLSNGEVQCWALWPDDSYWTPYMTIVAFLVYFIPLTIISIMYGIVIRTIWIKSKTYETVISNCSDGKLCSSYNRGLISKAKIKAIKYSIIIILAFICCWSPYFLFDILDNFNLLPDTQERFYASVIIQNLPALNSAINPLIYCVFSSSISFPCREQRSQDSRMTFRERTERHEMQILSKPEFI
RORgamma inh = inhibitors of mouse ROR gamma transcriptional activity. P51450. Drosophila S2 Gal4-RORgamma UAS-luciferase reporter, 20 h. Potency, µM (titrated, usually from 53.6 µM), for the others: top-dose activity change, negative = inhibition, usual class: inhibitors. actives 5.4% (n = 310,000). AID 2551; also: nearly all actives have a fitted effect of over 60% in size
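In this cell-based reporter format, copper sulfate (700 uM final) drives Gal4–ROR gamma fusion expression from a metallothionein promoter in Drosophila Schneider cells; compounds preincubated 1 hr, reporter read after 20 hr at ambient temperature.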
B2AR arrestin = beta2AR (human) beta-arrestin recruitment activity. P07550. beta-arrestin recruitment to beta2AR, cell-based reporter. Potency, µM (highest dose often 46.1 µM), inactives show at the top dose activation, usual class: activators. actives 0.02% (n = 330,000);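 also: 0% = DMSO controls and full agonism = EC100 isoproterenol or metaproterenol; nearly all actives have a fitted effect of over 65% in size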
* hit, by the source's call; ? = inconclusive; · = no result shown; [ ] = another dose, or the depositor's remark. Calls follow the shape of the dose curve; as a rule, active = well fitted curve in the direction sought with a large enough effect; inconclusive = small, poorly fitted or top-dose-only effect, or another doubt; inactive = no such curve, though single readings can be large; an effect the other way counts as inactive or inconclusive. Unless noted, % is scaled to controls: 0 for no effect and ±100 for the full control effect; potency is read from the fitted curve at half-maximal effect.

SMILES	Gal4-VP16 FLuc	NPSR antagonist	RORgamma inh	B2AR arrestin
N#CC1=C(N)SC(N)=C(C#N)C1C1CC=CCC1 (stereo not drawn)	?	-12%[46.1 µM]	16µM*	0%
COc1ccc(CCn2c(C)cc(C(=O)CSc3nc(N)cc(=O)[nH]3)c2C)cc1	?	-16%[46.1 µM]	25%	0%
Cc1cc2c(sc3c(C)ccc(C)c32)c(C)n1	-6%	-21%	18µM*	0%
CCCCCCCCCCCCCCC[C@@H](O)[C@H](CO)NC(C)=O	-1%	·	-11%	·
Cc1ccc(-n2c(-c3nn(C)cc3Cl)n[nH]c2=S)cc1	-19%	0%	?	-1%
Cc1ccccc1SCC(=O)OCC(=O)N(C)c1c(N)n(Cc2ccccc2)c(=O)[nH]c1=O	·	·	·	0%
Nn1cnnc1SC1CCCCC1NS(=O)(=O)c1ccccc1 (stereo not drawn)	8.9µM*	-15%[46.1 µM]	-16%	0%
O=C(COC(=O)CC1CCCC1)Nc1ccc(Cl)cc1	·	·	·	4%
CCOc1cc(N2CCOCC2)c(OCC)cc1NC(=O)COC(=O)c1ccc([N+](=O)[O-])o1	·	·	·	0%
COc1cc(Cl)ccc1OCc1cc(C(=O)NCC(C)c2ccccc2)no1 (stereo not drawn)	?	·	15%	0%
O=c1c(-c2ccc(F)cc2)nc2cnc(N3CCNCC3)nc2n1Cc1ccc(F)cc1	?	·	14µM*	·
O=C(Nc1nnc(-c2ccncc2)o1)c1ccc2ccccc2c1	0.56µM*	·	1.1µM*	0%
COc1ccc(C2C(C#N)=C(N)N(c3ccccc3C#N)C3=C2C(=O)CCC3)cc1CN1CCCC1 (stereo not drawn)	-10%	-7%	-11%	0%
Cc1nn(-c2ccccc2)cc1/C=N/NC(N)=S	4.5µM*	?	2.5µM*	-1%
CC(=O)OC1C=C[C@]2(C)C(CC(OC(C)=O)[C@@]3(C)C4=CC(=O)OC(c5ccoc5)[C@]4(C)CCC23)C1(C)C (stereo partly drawn)	-1%	·	-28%	·
O=C(/C=C/c1ccc(Cl)cc1Cl)Nc1cccc(S(=O)(=O)NC2=NCCC2)c1	8.9µM*	-21%	7.1µM*	0%
O=C(O)CO	-2%	·	1%	·
COc1ccccc1Cn1c(=S)[nH]c2cc(C(=O)N3CCC(C(N)=O)CC3)ccc2c1=O	3%	·	-4%	0%
O=C(COc1ccccc1)Nc1cccc(-c2nc3cc4ccccc4cc3[nH]2)c1	2µM*	-17%[46.1 µM]	1µM*	0%
CC(C)[C@@H](CC(=O)N[C@@H]1CCNC[C@H]1C(=O)N[C@H](CC(=O)N[C@@H](CCC(=O)O)CC(=O)O)Cc1c[nH]c2ccccc12)NC(=O)C[C@H](Cc1ccccc1)NC(=O)[C@@H]1CNCC[C@H]1N	-9%	·	1%	·
C/C(=N\NC(=O)c1cccc([N+](=O)[O-])c1)c1cccs1	6.3µM*	-4%	4µM*	-1%
COc1ccccc1NCCC(=O)OCC(=O)Nc1ccccc1F	·	·	·	0%
CCOC(=O)c1c(NC(=S)Nc2ccccc2)sc2c1CCCCC2	4µM*	?	2.5µM*	0%
O=C(N/N=C\c1ccc[nH]1)c1cncc(Br)c1	5.6µM*	·	2.8µM*	0%
COc1ccc(C(=O)CNc2ccccc2CO)cc1	29%	-9%	0%	0%
SMILES	Gal4-VP16 FLuc	NPSR antagonist	RORgamma inh	B2AR arrestin
O=C(N/N=C/c1cc([N+](=O)[O-])ccc1O)Nc1ccccc1	22µM*	-18%	4.5µM*	1%
CC1CN(C(=S)Nc2ccccc2)N(c2ccccc2)C1 (stereo not drawn)	-12%	-15%	11µM*	0%
Cc1cccc(C(=O)CC(=O)c2cc(Cl)ccc2O)c1	?	?	?	0%
C=CCN(C(C(=O)OC)C(C)C)S(=O)(=O)CCl (stereo not drawn)	-1%	·	-14%	·
Cc1cccc(/C(N)=N/OC(=O)c2cccc3ccccc23)c1	5.6µM*	·	1.1µM*	-1%
CCOc1ccc(Br)cc1/C(C)=N\NC1=NCCN1	7.9µM*	19%[46.1 µM]	-33%	0%
CC(C)C[C@H](NC(=O)c1nc[nH]c1C(=O)N[C@@H](CC(C)C)C(=O)OCc1ccccc1)C(=O)OCc1ccccc1	?	·	7.1µM*	0%
COC(=O)CNC(=O)C(=O)OC	-5%	·	13%	·
